# “And” between values parts separate entries of the source, which are not always exact repeats. Equal entries are not always repeated. Records with an inconclusive call do not appear. Entries that show only a call come without a potency. The source holds several records for some structures; these can differ, active in one and inactive in another. The source made the active and inactive calls. Unless noted, the call rests on the fitted dose curve; in most records, active means well fitted curve in the direction sought with a large enough effect in the repeat runs; inconclusive means weak or mixed curves; inactive means no such curve, though single readings can be large; an effect the other way counts as inactive or inconclusive.
# Columns and labels:
# [1] = qHTS assay to identify aromatase inhibitors - cell viability counter screen (AID 743084);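 further: cells stimulated with testosterone during compound exposure; nearly all actives have a fitted effect of over 55% in size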; further: potency means the concentration at half of the fitted maximal effect
# [2] = qHTS assay to identify small molecule phospholipidosis (PLD) inducers (AID 1259344; active means well fitted curve in the direction sought with a large enough effect; an effect the other way counts as inactive or inconclusive)
# How it was run: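 Quantitative HTS in HepG2: compound plus LipidTOX Red dye for 24 h, paraformaldehyde fixation with Hoechst 33342, widefield high-content imaging; amiodarone as positive and DMSO as negative control.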
# [3] = biological target: Aryl hydrocarbon receptor (Homo sapiens) (UniProt P35869); assay: qHTS assay to identify small molecule that activate the aryl hydrocarbon receptor (AhR) signaling pathway (AID 743085); further: nearly all actives have a fitted effect of over 15% in size; further: potency means the concentration at half of the fitted maximal effect;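 on activation: HG2L7.5c1 human HepG2 liver cells with stably integrated DRE-driven firefly reporter; series mostly up to about 70 µM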
# How it was run: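 Stably transfected human liver carcinoma cells (HG2L7.5c1; 20 DRE-firefly luciferase) were incubated 5 h, dosed, and kept 24 h at 37C. Agonism was scored from increased luciferase luminescence.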
# [4] = biological target: Peroxisome proliferator-activated receptor gamma (Homo sapiens) (UniProt P37231); assay: qHTS assay to identify small molecule agonists of the peroxisome proliferator-activated receptor gamma (PPARg) signaling pathway (AID 743094; active means well fitted activation curve with a large enough effect in the signal ratio in the repeat runs, not every such curve was filed as active; the % refers to the signal ratio)
# How it was run: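 Compounds dissolved in DMSO were added to PPARg UAS-bla HEK293H cells for 17 h at 37C, and reporter expression was quantified by fluorescence intensity after 1 h with LiveBLAzer B/G FRET substrate.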
# [5] = biological target: Nuclear receptor subfamily 1 group I member 2 (Homo sapiens) (UniProt O75469); assay: CYP3A4 induction through human pregnane X receptor (PXR) by small molecules, qHTS assay (AID 1346984); further: nearly all actives have a fitted effect of over 40% in size; further: potency means the concentration at half of the fitted maximal effect
# How it was run: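 Readings come from a luciferase reporter: DPX-2 cells, which are HepG2 cotransfected with PXR and a CYP3A4-promoter construct, were exposed to test compounds for 24 h at 37C before One-Glo detection.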
# [6] = biological target: Nuclear receptor subfamily 1 group I member 2 (Homo sapiens) (UniProt O75469); assay: Human pregnane X receptor (PXR) activation by small molecules, qHTS assay (AID 1346985); further: nearly all actives have a fitted effect of over 40% in size; further: potency means the concentration at half of the fitted maximal effect
# How it was run: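 DPX-2 cells (HepG2 co-transfected with a PXR response element and a CYP3A4-promoter luciferase construct) were seeded at 2,000 per well, rested 5 hr at 37C, then exposed to DMSO-dissolved compounds for 24 hr. Activation was read as luciferase luminescence.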
# [7] = qHTS assay to identify small molecule that activate the aryl hydrocarbon receptor (AhR) signaling pathway - cell viability counter screen (AID 743086); further: nearly all actives have a fitted effect of over 45% in size; further: potency means the concentration at half of the fitted maximal effect
# How it was run: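 HepG2-AhR-luc (HG2L7.5c1) cells, 4000/well, treated 24 h at 37 C with compound; viability measured as CellTiter-Fluor fluorescence after 30 min in the same wells as the luciferase read.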
# [8] = biological target: Nuclear receptor subfamily 1 group I member 2 (Rattus norvegicus) (UniProt Q9R1A7); assay: Rat pregnane X receptor (rPXR) activation by small molecules, qHTS assay (AID 1346983); conditions: rPXR luciferase reporter cells, One-Glo luminescence, 24 h; max activation: stronger effect = higher value; further: nearly all actives have a fitted effect of over 20% in size; further: potency means the concentration at half of the fitted maximal effect
# How it was run: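 Cell-based rPXR activation assay: rPXR cells, 2,000 per well, rested 5hr at 37 C, then exposed to compounds in DMSO for 24 hr at 37 C. Luciferase activity read by One-Glo luminescence after 30 min at room temperature.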
# Sequence of Nuclear receptor subfamily 1 group I member 2 (Rattus norvegicus) (Q9R1A7 whole entry, looked up): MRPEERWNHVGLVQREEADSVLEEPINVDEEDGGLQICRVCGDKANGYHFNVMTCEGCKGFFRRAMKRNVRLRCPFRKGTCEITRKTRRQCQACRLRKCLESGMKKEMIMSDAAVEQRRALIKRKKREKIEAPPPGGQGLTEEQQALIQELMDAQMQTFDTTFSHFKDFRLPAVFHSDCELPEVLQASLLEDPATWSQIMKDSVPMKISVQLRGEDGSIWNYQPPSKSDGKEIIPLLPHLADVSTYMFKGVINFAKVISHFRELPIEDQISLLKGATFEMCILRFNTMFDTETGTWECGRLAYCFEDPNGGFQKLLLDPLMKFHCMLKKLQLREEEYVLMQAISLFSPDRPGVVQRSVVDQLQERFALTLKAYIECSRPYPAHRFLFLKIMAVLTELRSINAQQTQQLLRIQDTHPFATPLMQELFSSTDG
# Sequence of Peroxisome proliferator-activated receptor gamma (Homo sapiens) (P37231 whole entry, looked up): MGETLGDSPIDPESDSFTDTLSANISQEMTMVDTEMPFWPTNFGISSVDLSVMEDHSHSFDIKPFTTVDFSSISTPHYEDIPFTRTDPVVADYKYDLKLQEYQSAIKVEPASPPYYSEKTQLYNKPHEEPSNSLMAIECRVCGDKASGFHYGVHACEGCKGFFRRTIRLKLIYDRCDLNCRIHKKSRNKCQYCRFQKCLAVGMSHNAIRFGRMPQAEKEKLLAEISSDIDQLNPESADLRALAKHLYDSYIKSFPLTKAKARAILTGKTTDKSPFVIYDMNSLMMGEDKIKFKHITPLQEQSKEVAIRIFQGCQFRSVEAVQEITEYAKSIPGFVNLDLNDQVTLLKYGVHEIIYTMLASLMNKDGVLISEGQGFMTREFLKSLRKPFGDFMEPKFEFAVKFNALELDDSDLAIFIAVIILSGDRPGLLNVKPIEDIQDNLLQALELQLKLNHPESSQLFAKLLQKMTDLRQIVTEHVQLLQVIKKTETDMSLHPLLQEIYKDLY
# Sequence of Aryl hydrocarbon receptor (Homo sapiens) (P35869 whole entry, looked up): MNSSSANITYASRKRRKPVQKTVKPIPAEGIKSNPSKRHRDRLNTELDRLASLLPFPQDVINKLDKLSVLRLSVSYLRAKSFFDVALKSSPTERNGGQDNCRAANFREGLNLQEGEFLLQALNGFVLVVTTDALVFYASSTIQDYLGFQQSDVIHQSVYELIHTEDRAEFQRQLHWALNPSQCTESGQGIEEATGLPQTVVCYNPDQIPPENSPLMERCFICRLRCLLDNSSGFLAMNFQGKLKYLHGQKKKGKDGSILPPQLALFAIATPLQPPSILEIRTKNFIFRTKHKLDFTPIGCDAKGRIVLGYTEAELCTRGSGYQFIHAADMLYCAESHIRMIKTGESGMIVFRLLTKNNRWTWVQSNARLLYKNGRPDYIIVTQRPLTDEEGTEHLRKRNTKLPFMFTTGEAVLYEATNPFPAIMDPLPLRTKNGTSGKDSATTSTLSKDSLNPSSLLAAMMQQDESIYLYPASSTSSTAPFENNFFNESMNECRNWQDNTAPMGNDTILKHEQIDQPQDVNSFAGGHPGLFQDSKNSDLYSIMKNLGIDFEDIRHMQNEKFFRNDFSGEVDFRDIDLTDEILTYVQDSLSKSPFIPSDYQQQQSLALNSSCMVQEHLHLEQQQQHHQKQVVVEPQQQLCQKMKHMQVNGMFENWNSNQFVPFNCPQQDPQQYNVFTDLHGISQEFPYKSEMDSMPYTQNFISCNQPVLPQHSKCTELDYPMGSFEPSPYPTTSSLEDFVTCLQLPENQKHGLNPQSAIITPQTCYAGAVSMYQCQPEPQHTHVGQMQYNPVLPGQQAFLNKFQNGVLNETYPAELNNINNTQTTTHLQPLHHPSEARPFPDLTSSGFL
smiles,measurement,setting,value
CCC[C@@]1(CCc2ccccc2)CC(O)=C([C@H](CC)c2cccc(NS(=O)(=O)c3ccc(C(F)(F)F)cn3)c2)C(=O)O1,Potency,[1],inactive
same,PLD induction,[2],-4.07% [at 7.66 µM] (inactive)
Cc1cccc(C)c1Nc1ncccc1C(=O)O,Potency,[1],inactive
same,Potency,[3],29.8 µM (active)
same,Potency,[4],inactive
same,Potency,[2],inactive
same,Potency,[5],inactive
CCCC(=O)Nc1ncnc2c1ncn2[C@@H]1O[C@@H]2COP(=O)(O)O[C@H]2[C@H]1OC(=O)CCC,Potency,[1],inactive
same,Potency,[3],inactive
same,Potency,[2],inactive
CN[C@H]1CCc2cc(OC)c(OC)c(OC)c2-c2ccc(OC)c(=O)cc21,Potency,[1],inactive
same,Potency,[4],inactive
same,Potency,[2],inactive
same,Potency,[5],inactive
same,Potency,[6],1 µM (active)
CC(=O)[C@]1(O)Cc2c(O)c3c(c(O)c2[C@@H](O[C@H]2C[C@H](N)[C@H](O)[C@H](C)O2)C1)C(=O)c1c(O)cccc1C3=O,Potency,[1],26.6 µM (active)
same,Potency,[3],inactive
same,Potency,[7],4.73 µM (active) and 13.3 µM (active)
same,PLD induction,[2],-0.0504% [at 7.66 µM] (inactive)
same,Potency,[5],inactive
same,Potency,[6],14.1 µM (active) and inactive
CC(C(=O)O)c1ccc(N2Cc3ccccc3C2=O)cc1 (stereo not given),Potency,[1],inactive
same,Potency,[3],0.0596 µM (active)
same,Potency,[7],inactive
same,Potency,[4],inactive
same,Potency,[2],inactive
same,Potency,[5],inactive
same,Potency,[6],inactive
CC(=O)O[C@H]1C[C@@]2(C)[C@@H](C[C@@H](O)[C@H]3[C@@]4(C)CC[C@@H](O)[C@@H](C)[C@@H]4CC[C@@]32C)/C1=C(\CCC=C(C)C)C(=O)O,Potency,[1],inactive
same,Potency,[3],inactive
same,Potency,[7],inactive
same,Potency,[4],inactive
same,Potency,[2],inactive
same,Potency,[6],inactive
CCCCCCCCCCCCCCCC(=O)OCCC1CCN(CCCN2c3ccccc3Sc3ccc(S(=O)(=O)N(C)C)cc32)CC1,Potency,[1],inactive
same,Potency,[3],inactive
same,Potency,[2],inactive
CO[C@@H]1[C@@H](O[C@@H]2O[C@H](C)[C@@H](O[C@H]3C[C@@](C)(O)[C@@H](O)[C@H](C)O3)[C@H](N(C)C)[C@H]2O)[C@@H](CC=O)C[C@@H](C)[C@@H](O[C@@H]2CC[C@H](N(C)C)[C@@H](C)O2)/C=C/C=C/C[C@@H](C)OC(=O)C[C@H]1O,Potency,[1],inactive
same,Potency,[7],inactive
same,Potency,[4],inactive
same,Potency,[2],inactive
same,max activation,[8],-4.61% (inactive)
C#CCOc1ccc2c(C)cc(=O)oc2c1,Potency,[1],inactive
same,Potency,[7],inactive
same,Potency,[4],inactive
same,Potency,[2],inactive
same,Potency,[5],inactive
O=C(O)COc1ccc(CCNS(=O)(=O)c2ccccc2)s1,Potency,[1],inactive
same,Potency,[3],inactive
same,Potency,[7],inactive
same,Potency,[4],inactive
same,Potency,[2],inactive
same,Potency,[5],inactive
same,Potency,[6],inactive
Cc1cc(O)c2c(c1)O[C@@]1(C)CC[C@H]3C(C)(C)CCCC34CO[C@@H]2[C@H]41 (stereo not given in full),Potency,[1],29.8 µM (active)
same,Potency,[3],inactive
same,Potency,[7],inactive
same,Potency,[2],inactive
same,Potency,[5],inactive
same,Potency,[6],2.82 µM (active)
C[C@]12CCC(=O)C=C1CC[C@@H]1[C@@H]2[C@@H](O)C[C@@]2(C)[C@H]1CC[C@]2(O)C(=O)COP(=O)(O)O,Potency,[1],inactive
same,Potency,[7],inactive
same,Potency,[4],inactive
same,Potency,[2],inactive
same,max activation,[8],11.6% (inactive)
O=C(O)[C@H](CC(=O)N1C[C@H]2CCCC[C@H]2C1)Cc1ccccc1,Potency,[1],inactive
same,Potency,[3],inactive
same,Potency,[7],inactive
same,Potency,[4],inactive
same,Potency,[2],inactive
same,max activation,[8],-2.62% (inactive)
CCCCCCCCCCCCCCCCCC(=O)[O][Al],Potency,[1],inactive
same,Potency,[3],inactive
same,Potency,[7],inactive
same,Potency,[2],inactive
O=C(c1cc2ccccc2o1)N1CCN(Cc2ccccc2)CC1,Potency,[1],inactive
same,Potency,[7],inactive
same,Potency,[4],inactive
same,Potency,[2],inactive
same,Potency,[5],inactive
same,Potency,[6],inactive
CC1=C(/C=C/C(C)=C/C=C/C(C)=C/C=C/C=C(C)/C=C/C=C(C)/C=C/C2=C(C)C[C@@H](O)CC2(C)C)C(C)(C)C[C@H](O)C1,Potency,[7],inactive
same,Potency,[2],inactive
same,Potency,[5],inactive
same,Potency,[6],inactive
O.O=C([O-])CC([S-])C(=O)[O-].[Au+].[Na+].[Na+] (stereo not given),Potency,[1],inactive
same,Potency,[3],inactive
same,Potency,[2],inactive
CC(O)[C@@H]1NC(=O)[C@H](CCCCN)NC(=O)[C@@H](Cc2c[nH]c3ccccc23)NC(=O)[C@H](Cc2ccccc2)NC(=O)[C@@H](NC(=O)[C@H](N)Cc2ccccc2)CSSC[C@@H](C(=O)N[C@H](CO)[C@@H](C)O)NC1=O (stereo not given in full),Potency,[1],inactive
same,Potency,[3],inactive
same,Potency,[7],inactive
same,Potency,[2],inactive
COC(=O)C1=C(C#N)NC(C)=C(C(=O)OC(C)C)C1c1cccc([N+](=O)[O-])c1 (stereo not given),Potency,[3],inactive
same,Potency,[2],inactive
same,Potency,[8],7.94 µM (active)
CN1C(=O)CN2CCc3ccccc3C2c2cc(Cl)ccc21 (stereo not given),Potency,[1],inactive
same,Potency,[3],4.73 µM (active)
same,Potency,[7],inactive
same,Potency,[4],inactive
same,Potency,[2],inactive
same,Potency,[5],3.16 µM (active)
same,Potency,[6],22.4 µM (active)
CCCN(CC)C(CC)C(=O)Nc1c(C)cccc1C (stereo not given),Potency,[1],inactive
same,Potency,[3],inactive
same,Potency,[2],inactive
CC(C)CN(C[C@@H](OP(=O)(O)O)[C@H](Cc1ccccc1)NC(=O)O[C@H]1CCOC1)S(=O)(=O)c1ccc(N)cc1,Potency,[1],inactive
same,Potency,[3],inactive
same,Potency,[7],inactive
same,Potency,[2],inactive
same,Potency,[5],inactive
same,Potency,[6],10 µM (active)
c1ccc2c(CCC3CCNCC3)c[nH]c2c1,Potency,[1],inactive
same,Potency,[3],11.9 µM (active)
same,Potency,[2],inactive
CC(NNC(=O)c1ccccc1)c1ccccc1 (stereo not given),Potency,[1],inactive
same,Potency,[3],11.9 µM (active)
same,Potency,[7],inactive
same,Potency,[4],inactive
same,Potency,[2],inactive
same,Potency,[5],inactive

# — PubChem BioAssay (Tox21)
